Assay outcomes: PubChem BioAssay, University of Kansas High Throughput Screening Laboratory
Rows were chosen to be rich in hits. Some 3.5% of all compounds tested hit in one or more screens of this group.
mHTT-CaM PPI inh = inhibitors of human mutant huntingtin-calmodulin interaction; P42858; AlphaScreen His-mHTT/GST-CaM binding, luminescence; inhibition, % at 15 µM; 3.6% of 190,000 active;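 further: 0% = both proteins with DMSO and 100% = one protein alone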
Pf apPOL block = Pf-apPOL DNA polymerase inhibition; Recombinant Pf-apPOL, molecular beacon fluorescence, 1.5 h; inhibition, % at 10 µM; 0.25% of 210,000 active; AID 1794808
* marks the source's active call; other numbers are inactive results; i = inactive; x = no result shown; ! = not active in a repeat. No stated cut-off is given here; in the data, active means inhibition above about 50%; inactive means the rest.

SMILES	mHTT-CaM PPI inh	Pf apPOL block
COc1ccccc1NC(=O)CC1COc2ccccc2NC1=O (configuration not stated)	-4	0
CC(=O)Nc1ccc(S(=O)(=O)N2CCc3nc[nH]c3C2)cc1	-3	-4
Cc1ccccc1S(=O)(=O)N1CCc2c(c(COCc3ccccc3)nn2C)C1	60*	3
CC(=O)C1=C(C)NC(SCC(=O)c2ccc([N+](=O)[O-])cc2)=C(C#N)C1c1ccco1 (configuration not stated)	69*	38
COc1ccc(-c2csc(Nc3ccc(S(N)(=O)=O)cc3)n2)cc1	52*	-4
Cc1cccc(CNC(=O)c2nn(C)c3c2CN(C(=O)Cc2cccs2)CC3)c1	69*	-10
O=C(NC(n1cnc2c(N3CCOCC3)ncnc21)C(Cl)(Cl)Cl)c1ccco1 (configuration not stated)	5	0
CCOc1ccc(C(=O)Nc2cccc(-c3nc4ncccc4o3)c2C)cc1[N+](=O)[O-]	-5	-6
COc1ccc(N2C(C)=NS(=O)(=O)c3cccnc32)cc1Cl	-1	-2
O=C1c2ccccc2-c2onc3ccc(N4CCOCC4)c1c23	17	-1
Cc1ccc(NC(=O)Cn2nc(N(C)C)c3ccccc3c2=O)cc1Cl	80*	-1
COc1cc(-c2cc(OC)c3c(C)oc(C)c3c(=O)c2)ccc1O	35	-3
COc1cc(C2Nc3ccccc3NC3=C2C(=O)CC(c2ccc(C)cc2)C3)cc(Cl)c1O (configuration not stated)	62*	13
Cc1ccc(C2=NN(C(=O)c3ccccc3Cl)C(O)(C(F)(F)F)C2)cc1 (configuration not stated)	-1	0
O=C(NC1CC1)c1ccc(OCC2CCCN(C(=O)c3c(F)cccc3F)C2)cc1 (configuration not stated)	6	2
CSc1nnc2c(n1)OC(c1ccc(Br)o1)N(C(C)=O)c1ccccc1-2 (configuration not stated)	8	5
COc1ccc(CCNc2oc(COc3ccccc3C)nc2C#N)cc1OC	35	0
CCNC(=O)C1CCN(c2ccc(Cl)cc2F)C1=O (configuration not stated)	2	2
Cc1cc2c(N3CCN(CCO)CC3)ncnc2s1	-6	-7
CCCCCCN1C[C@H](n2cc(C3CC3)nn2)[C@@H](O)C[C@@H]1c1ccccc1	99*	0
COc1ccccc1NC(=O)C1CC2c3ccccc3C1c1ccccc12 (configuration not stated)	-10	-5
CCOc1ccc(C2(c3ccc(O)cc3)CCCCC2)cc1	86*	-2
Cc1ccnc(NC(c2ccncc2)c2ccc3ccc(C)nc3c2O)c1 (configuration not stated)	90*	-8
N#CC(=Cc1c(Cl)cccc1Cl)S(=O)(=O)c1ccc(Cl)cc1	x	-5
O=C(C(Cc1ccccc1)N1C(=O)c2ccccc2C1=O)N1CCN(CCO)CC1 (configuration not stated)	5	-7
SMILES	mHTT-CaM PPI inh	Pf apPOL block
CCOc1ccc(NC(=O)CN(C)S(=O)(=O)c2ccc3[nH]c4c(c3c2)CCCC4)cc1	44	-2
Cc1ccccc1-n1[nH]c(C)c(C=Nc2ccc([N+](=O)[O-])cc2)c1=O	11	4
Cc1ccccc1NC(=O)c1ccc(F)c(S(=O)(=O)N2CCc3ccccc32)c1	-10	-3
Cc1ccc(NC(NC(=O)c2cccs2)C(=O)c2ccccc2)cc1 (configuration not stated)	38	-3
O=C(c1csc(COc2ccccc2Cl)n1)N1CCCC1	-10	-7
Cc1c(Cc2ccccc2)sc(N)c1C(N)=O	75*	-6
O=C1NC(=O)C(=Cc2cccn2-c2ccc(Cl)cc2)C(=O)N1	66*	37
N#CC1=C(N)OC2=C(C(=O)CC(c3ccccc3)C2)C1c1ccccc1F (configuration not stated)	14	-9
CCOCC(=O)N1CCCC(COc2ccc(C(=O)N3CCC(C)CC3)cc2)C1 (configuration not stated)	33	-1
Cc1cc(OCC(=O)Nc2cccc(F)c2)nc(N2CCCC2)n1	22	-5
COc1nccnc1NS(=O)(=O)c1ccc(NC(=O)c2ccccc2Cl)cc1	18	-8
CC1=C(C)C(=NS(=O)(=O)c2ccccc2)C=CC1=O	37	1
CC(C)c1ccc(C2C(C(=O)c3ccco3)=C(O)C(=O)N2c2ccccn2)cc1 (configuration not stated)	-1	-6
Cc1ccnc(NC(c2ccccc2[N+](=O)[O-])c2ccc3cccnc3c2O)c1 (configuration not stated)	100*	-3
Cc1cc([N+](=O)[O-])ccc1NCc1c[nH]c2ccccc12	69*	2
Cc1ccc(N2C(=O)CSC2c2ccc3c(c2)OCO3)cc1 (configuration not stated)	1	-2
CCOc1cc(/C=C2\C(=O)Nc3ccc(Br)cc32)c(Br)cc1OC	40	4
CCCc1cc(C2CCCN2Cc2ccc(OC)cc2)no1 (configuration not stated)	-12	-1
CC1=NN(C(=O)c2cc(Br)ccc2O)C(O)(c2ccccc2)C1 (configuration not stated)	98*	-9
COc1ccc(OCCNc2ccc(C(F)(F)F)cc2[N+](=O)[O-])cc1	26	-2
CNC(=O)c1cc(C)nc2ccc(Cl)cc12	-3	-2
CC(=O)N(C1=C(N2CCCC2)C(=O)c2ccccc2C1=O)c1ccc(F)c(F)c1	100*	-4
CCc1cc(C(=O)Nc2ccc(F)cc2)nc2ccnn12	-14	1
O=C(Nc1nc(-c2ccccn2)cs1)c1nc2ccccc2s1	100*	-76
Cc1ccc([C@H]2C[C@H](O)[C@@H](n3cc(-c4ccc(F)cc4)nn3)CN2Cc2cccs2)cc1	8	-3
SMILES	mHTT-CaM PPI inh	Pf apPOL block
CCCOc1ccc(/C=C2/C(=O)ON=C2C)cc1Cl	58*	9
COc1cccc(-c2nc(=S)c3c([nH]2)Oc2c(cccc2OC)C3)c1O	53*	43
COc1cc(NC(=O)NCC(c2cccn2C)N2CCOCC2)cc(OC)c1 (configuration not stated)	-1	-11
COc1c(Cl)cc(Cl)cc1C1C(C#N)=C(N)Oc2n[nH]c(-c3cccs3)c21 (configuration not stated)	74*	0
CCc1ccc(C(=O)/C=C/Nc2cc(C)ccc2O)cc1	12	6
CCOC(=O)CNC(=O)N1CCCC1c1cc(CC)no1 (configuration not stated)	-4	1
CC(Nc1cc(N2CCN(C(=O)c3ccco3)CC2)ccc1[N+](=O)[O-])c1ccccc1 (configuration not stated)	56*	-4
CCOc1ccc(C2=C(CN3CCOCC3)C(c3ccccc3)c3ccccc3O2)cc1 (configuration not stated)	15	-1
C=CCN1C(=O)C(O)(CC(=O)c2ccc([N+](=O)[O-])cc2)c2ccccc21 (configuration not stated)	16	-4
COc1ccc(CN(CCC2(C(C)C)CCOC(C)(C)C2)C(C)=O)cc1OC (configuration not stated)	15	0
O=C(Cn1cnc2scc(-c3ccccc3)c2c1=O)NCc1ccccn1	6	-8
COc1ccc(-c2oc(NC(=O)C(F)(F)F)c(C#N)c2-c2ccc(OC)cc2)cc1	63*	0
Cc1nc2c(C(=O)NCc3ccccc3Cl)c[nH]n2c(=O)c1Cc1ccccc1F	31	-10
Cc1cccc(C(=O)N2CCCC(C(=O)Nc3ccc(C)cc3C)C2)c1 (configuration not stated)	31	1
COc1ccccc1NC(Nc1ccccc1OC)=C(/C=C(\Cl)[N+](=O)[O-])[N+](=O)[O-]	73*	7
CCOCC(=O)N1CCCC(c2ccnc(Nc3ccccc3C)n2)C1 (configuration not stated)	5	-3
Cc1ccccc1NC(=O)CCS(=O)(=O)c1cccs1	3	4
Cc1ccn2cc(C(=O)NCc3ccccc3F)nc2c1	-6	1
COc1ccc(NC(=O)CSC2=NN3CCCC(=O)N=C3S2)cc1	-1	1
